Laboratory results: PubChem BioAssay AID1159580 (chemical genetic matrix, 2015)
Several values for one entry are separate records, joined by “and”; a condition that tells them apart may be missing. Identical values can stand only once. About 2,000 (36%) of roughly 5,500 compounds were called active. Inconclusive results (about 18%) are left out. Rule as the data show it: active = normalized growth mostly below about 0.91 (no sharp cut-off); inconclusive = no clear call, values can overlap the other calls; inactive = mostly above about 0.92. The list shows a part of the results.

Assay: chemical genetic growth profiling, strain panel (AID 1159580);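 also: tested at 20 µM; growth read once vehicle control cultures reached saturation at 30 °C; 1 = growth at the plate median or of vehicle wells; lower values mean less growth of the strain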
Settings: S. cerevisiae deletion strains, growth OD

Measured: normalized growth

C[C@H](N)[C@H](O)c1cccc(O)c1
inactive: locus YAL021C, strain ccr4, hits give low values 1 | locus YAL026C, strain drs2, hits give low values 1.01 | locus YAL030W, strain snc1, hits give low values 1 | locus YBL061C, strain skt5, hits give low values 1.01 | locus YBR009C, strain hhf1, hits give low values 1.02 | locus YBR021W, strain FUR4, hits give low values 1.04 | locus YBR023C, strain chs3, hits give low values 1.02 | locus YBR171W, strain sec66, hits give low values 1.02 | locus YBR229C, strain ROT2, hits give low values 0.992 | locus YBR231C, strain swc5, hits give low values 1 | locus YBR279W, strain paf1, hits give low values 1.01 | locus YCL011C, strain gbp2, hits give low values 1 | locus YCL016C, strain dcc1, hits give low values 1.02 | locus YCL029C, strain bik1, hits give low values 0.985 | locus YCL061C, strain MRC1, hits give low values 1.01 | locus YCL069W, strain vba3, hits give low values 0.994 | locus YCR088W, strain abp1, hits give low values 1 | locus YDL005C, strain med2, hits give low values 1.01 | locus YDL035C, strain GPR1, hits give low values 0.983 | locus YDL040C, strain nat1, hits give low values 1 | locus YDL074C, strain BRE1, hits give low values 1.04 | locus YDL101C, strain DUN1, hits give low values 0.997 | locus YDL185W, strain tfp1, hits give low values 0.957 | locus YDL192W, strain arf1, hits give low values 0.99 | locus YDR001C, strain nth1, hits give low values 0.999 | locus YDR069C, strain doa4, hits give low values 1.01 | locus YDR101C, strain arx1, hits give low values 1 | locus YDR137W, strain rgp1, hits give low values 1.03 | locus YDR150W, strain NUM1, hits give low values 0.981 | locus YDR159W, strain sac3, hits give low values 1.03 | locus YDR162C, strain NBP2, hits give low values 0.986 | locus YDR195W, strain ref2 1 | locus YDR297W, strain sur2, hits give low values 1 | locus YDR318W, strain mcm21, hits give low values 0.997 | locus YDR334W, strain swr1, hits give low values 0.999 | locus YDR335W, strain msn5, hits give low values 0.994 | locus YDR388W, hits give low values 0.987 | locus YDR392W, strain spt3, hits give low values 1.02 | locus YDR502C, strain sam2, hits give low values 1 | locus YEL003W, strain gim4, hits give low values 1.01 | locus YEL037C, strain rad23, hits give low values 1 | locus YEL061C, strain CIN8 (second series), hits give low values 0.992 | locus YEL061C, strain CIN8, hits give low values 0.988 | locus YER015W, strain faa2, hits give low values 1.01 | locus YER016W, strain bim1, hits give low values 1.01 | locus YER110C, hits give low values 0.973 | locus YER111C, strain swi4, hits give low values 1 | locus YER155C, strain BEM2 (second series), hits give low values 0.995 | locus YER155C, strain BEM2, hits give low values 1.01 | locus YER167W, strain BCK2, hits give low values 0.989 | locus YFR010W, strain ubp6, hits give low values 1.01 | locus YGL078C, strain dbp3, hits give low values 0.995 | locus YGL086W, strain mad1, hits give low values 1.01 | locus YGL167C, strain pmr1, hits give low values 1.02 | locus YGL173C, strain kem1, hits give low values 1.01 | locus YGL227W, strain vid30, hits give low values 1 | locus YGL240W, strain doc1, hits give low values 1.01 | locus YGL248W, strain PDE1, hits give low values 1.02 | locus YGL253W, strain hxk2, hits give low values 1.01 | locus YGR078C, strain PAC10, hits give low values 1.01 | locus YGR135W, strain pre9, hits give low values 0.942 | locus YGR252W, strain gcn5, hits give low values 1.04 | locus YHR013C, strain ard1, hits give low values 1.02 | locus YHR027C, strain rpn1, hits give low values 1.02 | locus YHR030C, strain SLT2, hits give low values 0.979 and 1.02 | locus YHR079C, strain IRE1 (second series), hits give low values 0.999 | locus YHR079C, strain IRE1, hits give low values 1.02 | locus YHR094C, strain hxt1, hits give low values 0.979 | locus YHR129C, strain ARP1, hits give low values 0.997 | locus YHR142W, strain chs7, hits give low values 1 | locus YHR200W, strain rpn10, hits give low values 0.987 | locus YIL066C, strain RNR3, hits give low values 1 | locus YIL073C, strain SPO22, hits give low values 0.828 | locus YIL125W, strain kgd1, hits give low values 0.988 | locus YIR030C, strain dcg1, hits give low values 0.982 | locus YJL092W, strain hpr5, hits give low values 1.01 | locus YJL095W, strain BCK1 (second series), hits give low values 1.01 | locus YJL095W, strain BCK1, hits give low values 1.01 and 1.04 | locus YJL115W, strain asf1, hits give low values 1.01 | locus YJL129C, strain trk1, hits give low values 0.995 | locus YJL134W, strain LCB3, hits give low values 0.985 | locus YJL154C, strain vps35, hits give low values 0.997 | locus YJL164C, strain tpk1, hits give low values 1.01 | locus YJL166W, strain qcr8, hits give low values 1 | locus YJL168C, strain set2, hits give low values 0.999 | locus YJL187C, strain SWE1 (second series), hits give low values 0.996 | locus YJL187C, strain SWE1, hits give low values 1.01 | locus YJR043C, strain POL32, hits give low values 1.04 | locus YJR066W, strain TOR1, hits give low values 0.991 | locus YKL009W, strain mrt4, hits give low values 0.987 | locus YKL068W, hits give low values 0.977 | locus YKL085W, strain MDH1 (second series), hits give low values 0.984 | locus YKL085W, strain MDH1, hits give low values 0.984 | locus YKL160W, strain elf1, hits give low values 1 | locus YKR001C, strain vps1, hits give low values 0.998 | locus YKR026C, strain gcn3, hits give low values 1.01 | locus YKR091W, strain srl3, hits give low values 0.998 | locus YLL001W, strain dnm1, hits give low values 1.01 | locus YLL026W, hits give low values 1 | locus YLL041C, strain sdh2, hits give low values 1.01 | locus YLR027C, strain aat2, hits give low values 1.01 | locus YLR039C, strain RIC1, hits give low values 0.968 | locus YLR058C, strain SHM2, hits give low values 0.983 | locus YLR102C, strain apc9, hits give low values 0.993 | locus YLR113W, strain HOG1, hits give low values 1.07 | locus YLR221C, strain rsa3, hits give low values 1.01 | locus YLR258W, strain gsy2, hits give low values 1 | locus YLR262C, strain YPT6 (second series), hits give low values 1.03 | locus YLR262C, strain YPT6, hits give low values 0.963 | locus YLR268W, strain sec22, hits give low values 1.01 | locus YLR320W, strain mms22, hits give low values 1.02 | locus YLR330W, strain CHS5, hits give low values 0.985 | locus YLR342W, strain FKS1 (second series), hits give low values 0.98 | locus YLR342W, strain FKS1, hits give low values 1.01 | locus YLR357W, strain rsc2, hits give low values 0.993 | locus YLR370C, strain arc18, hits give low values 1.01 | locus YLR371W, strain rom2, hits give low values 1 | locus YLR384C, strain iki3, hits give low values 1.01 | locus YLR418C, strain cdc73, hits give low values 0.983 | locus YML016C, strain PPZ1, hits give low values 0.995 | locus YML032C, strain rad52, hits give low values 1.01 | locus YML120C, strain ndi1, hits give low values 1.01 | locus YML124C, strain tub3, hits give low values 0.991 | locus YMR058W, strain fet3, hits give low values 1 | locus YMR078C, strain ctf18, hits give low values 0.985 | locus YMR125W, strain sto1, hits give low values 1 | locus YMR129W, hits give low values 1 | locus YMR205C, strain PFK2, hits give low values 1.03 | locus YMR223W, strain ubp8, hits give low values 0.971 | locus YMR231W, strain pep5, hits give low values 1.02 | locus YMR263W, strain SAP30, hits give low values 0.995 | locus YMR307W, strain GAS1, hits give low values 1 | locus YNL067W, strain RPL9B, hits give low values 1.02 | locus YNL071W, strain lat1, hits give low values 0.997 | locus YNL153C, strain GIM3, hits give low values 1.04 | locus YNL183C, strain NPR1, hits give low values 0.989 | locus YNL209W, strain ssb2, hits give low values 1.01 | locus YNL233W, strain BNI4, hits give low values 1.05 | locus YNL248C, strain rpa49, hits give low values 1.01 | locus YNL250W, strain rad50, hits give low values 0.993 | locus YNL271C, strain bni1, hits give low values 0.997 | locus YNL298W, strain CLA4, hits give low values 0.993 | locus YNL307C, strain MCK1, hits give low values 1 | locus YNL322C, strain KRE1 (second series), hits give low values 1.01 | locus YNR049C, strain mso1, hits give low values 1.01 | locus YNR052C, strain pop2, hits give low values 0.993 | locus YOL012C, strain htz1 1.01 | locus YOL147C, strain pex11, hits give low values 0.978 | locus YOR001W, strain rrp6, hits give low values 1.01 | locus YOR061W, strain CKA2, hits give low values 0.996 | locus YOR069W, strain VPS5, hits give low values 0.985 | locus YOR070C, strain gyp1, hits give low values 1.01 | locus YOR080W, strain dia2, hits give low values 1.02 | locus YOR083W, strain WHI5, hits give low values 1.01 | locus YOR106W, strain vam3, hits give low values 1.02 | locus YOR136W, strain idh2, hits give low values 1.01 | locus YOR144C, strain elg1, hits give low values 0.996 | locus YOR184W, strain ser1, hits give low values 0.989 | locus YOR231W, strain MKK1, hits give low values 1.06 | locus YOR265W, strain rbl2, hits give low values 1.01 | locus YOR270C, strain vph1, hits give low values 1.01 | locus YOR290C, strain snf2, hits give low values 1.03 | locus YOR316C, strain cot1, hits give low values 0.99 | locus YPL051W, strain arl3, hits give low values 1.01 | locus YPL055C, strain LGE1, hits give low values 1.06 | locus YPL078C, strain atp4, hits give low values 1.01 | locus YPL106C, strain sse1, hits give low values 1.03 | locus YPL240C, strain hsp82, hits give low values 1.01 | locus YPL256C, strain CLN2, hits give low values 1.04 | locus YPR119W, strain clb2, hits give low values 0.995 | locus YPR141C, strain kar3, hits give low values 0.978 | locus YPR163C, strain tif3, hits give low values 0.987 | locus YPR167C, strain met16, hits give low values 1 | strain wtn01, hits give low values 0.998
